Source: PubChem (National Center for Advancing Translational Sciences (NCATS))
Compounds with a hit are over-represented: about 5.7% of the library has one in this group of screens.
KB-V1 MDR tox: KB-V1 MDR subline cytotoxicity. Potency, µM (top dose mostly 46.1 µM), actives largely listed as cytotoxic. 3.4% of 400,000 active. KB-V1 MDR cells viability, CellTiter-Glo, 72 h; further: nearly all actives have a fitted effect of over 60% in size
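qHTS viability screen in drug-selected KB-V1 MDR cells: 72 h compound treatment at 37 degrees C, ATP luminescence end point.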
HT1080 IDH1KD tx: kills HT-1080 cells with IDH1 knockdown; 2% of 360,000 active; HT-1080 IDH1 knockdown viability, ATP luminescence, 48 h; Potency, µM (series often up to 46.1 µM), inactives show top-dose activity, negative = toxicity, most hits filed as cytotoxic;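 further: 0% = DMSO wells and -100% = cell-free medium wells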
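Luminescent ATP read-out (CellTiter-Glo, 10 min at room temperature) after 48 h compound exposure at 37 °C gave viability of IDH1-knockdown HT-1080 cells. Activity was normalised to DMSO and cell-free wells, then fitted as concentration-response curves.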
KB-3-1 cytotox: KB-3-1 parental cell cytotoxicity | KB-3-1 viability, CellTiter-Glo ATP luminescence, 72 h | Potency, µM (doses to about 46.1 µM), most hits filed as cytotoxic | 1.4% of 400,000 active; further: nearly all actives have a fitted effect of over 60% in size
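KB-3-1 parental drug-naive adenocarcinoma cells in DMEM/10% FBS, incubated 72 h at 37 C with pin-transferred compounds across a concentration series. Viability by CellTiter-Glo luminescence; concentration-response curves fitted after normalization.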
HT1080NT lethal: kills 2HG-producing HT-1080-NT fibrosarcoma cells; HT-1080-NT fibrosarcoma viability, CellTiter-Glo ATP luminescence, 48 h; Potency, µM (titrated, usually from 46.1 µM), inactives show top-dose activity, negative = less viability, most hits filed as cytotoxic; 1.6% of 360,000 active;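 further: NT is the 2HG producing partner of a matched IDH1 knockdown line; 0% = DMSO-treated cells and -100% = media-only wells without cells; nearly all actives have a fitted effect of over 55% in size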
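Toxicity toward the 2HG-producing NT line was scored as %Activity, normalised to DMSO and no-cell wells, from CellTiter-Glo luminescence after 48 hours' treatment.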
Numbers without * were called inactive; i = inactive; u = inconclusive; x = no result shown. The call rests on the fitted dose curve; in most records, active means well fitted curve in the direction sought with a large enough effect; inconclusive means small, poorly fitted or top-dose-only effect, or another doubt; inactive means no such curve, though single readings can be large; an effect the other way counts as inactive or inconclusive. Unless noted, on the % scale 0 is the no-effect control and ±100 the full control effect; potency means the concentration at half of the fitted maximal effect.

SMILES	KB-V1 MDR tox	HT1080 IDH1KD tx	KB-3-1 cytotox	HT1080NT lethal
C=CCn1c(CNC(=O)c2cccs2)nnc1SCC(=O)c1ccc(Br)cc1	15µM*	u	i	-6%
O=C(O)c1ccc(/C=N/Nc2ccc(F)cc2F)cc1	i	5.2µM*	i	3.3µM*
O=C(NC(c1ccc(Cl)cc1)c1cnccn1)C1CCN(CCCOc2ccccc2)CC1 (configuration not stated)	i	u	i	u
c1ccc2c(c1)ncn2CCCOc1ccc2c(c1)CCC2	12µM*	u	u	u
O=C(N[C@H]1C/C=C\C[C@@H](CC(=O)N(CCO)Cc2ccccc2)C(=O)NC[C@H](c2ccccc2)OC1=O)OCC1c2ccccc2-c2ccccc21	i	u	u	23µM*
O=c1c(Cl)c(NCc2ccccc2Cl)cnn1C12CC3CC(CC(C3)C1)C2	18µM*	19%	u	9%
Cc1cc2nc3c(=O)n(C)c(=O)n(C)c3nc2cc1N=CN(C)C	u	x	i	x
O=C(/C=C/c1ccc(Br)cc1)NC(=S)NNC(=O)c1ccco1	i	15µM*	i	16µM*
O=C(Nc1nc2c(s1)CCCC2)c1cc(-c2ccccc2)nc2ccccc12	13µM*	-1%	i	9%
CCOC(=O)Cc1csc(NC(=O)COc2ccccc2)n1	i	-6%	i	10µM*
Cc1ccc(NS(=O)(=O)c2cc([N+](=O)[O-])ccc2NNC(=S)Nc2cc(C)ccc2C)c(C)c1	2.9µM*	u	21µM*	u
CCc1ccc(NC(=O)CSc2ccc(-c3sc(-c4ccccc4)nc3C)nn2)cc1	i	x	i	x
COc1ccc(C2C(C(N)=O)=C(C)Nc3nc(SCc4ccccc4Cl)nn32)cc1OC (configuration not stated)	u	x	i	x
CN1CCN(c2ccc(CNC(=O)C3Cc4c(-c5ccccc5)ccnc4O3)cc2)CC1 (configuration not stated)	i	u	i	-24%
Cc1cc(C)c(N=Cc2c(O)n(-c3nccs3)c(=O)c3ccccc23)c(C)c1	i	-3%	i	4%
Cc1cn2c(=O)c(S(=O)(=O)NCc3ccccc3Cl)c(C)nc2s1	i	x	i	x
Cc1noc(C)c1C(=O)N1CCC(Cc2ccccc2)CC1	15µM*	-1%	i	1%
C[C@H]1CCC/C=C/[C@@H]2C[C@H](O)C[C@H]2[C@H](O)[C@H](S(=O)c2ccc(O)cc2)CC(=O)O1 (some centres not stated)	u	0.15µM*	0.0092µM*	u
O=C(NC1CCCCCC1)c1ccc(S(=O)(=O)NCc2ccco2)cc1	21µM*	-1%	i	u
CCCC(=O)Nc1cccc(NC(=O)c2ccc(C)c([N+](=O)[O-])c2)c1	i	12%	i	-2%
Cc1ccc(N(C)S(=O)(=O)c2ccc3[nH]c(=O)ccc3c2)cc1	i	x	i	x
COc1ccc(Cl)cc1NC(=O)CNC(c1ccccc1)c1ccccc1	15µM*	-9%	u	-28%
CC(C)(C)S(=O)N1Cc2cc(C(=O)NCc3ccc(Oc4ccccc4)cc3)nc(-c3cccc(-c4cc5ccccc5o4)c3)c2[C@H]1CCO (some centres not stated)	i	18µM*	u	18µM*
CCN1C(=O)C(=Cc2cccc(OC)c2Oc2ccc([N+](=O)[O-])cc2[N+](=O)[O-])SC1=S	u	3.3µM*	23µM*	2.6µM*
COc1cc(OC)nc(C(NC(=O)C2CCN(Cc3ccc(N(C)C)cc3)CC2)c2ccc(F)cc2)n1 (configuration not stated)	i	0%	i	1%
SMILES	KB-V1 MDR tox	HT1080 IDH1KD tx	KB-3-1 cytotox	HT1080NT lethal
CCOc1ccc(S(=O)(=O)Nc2cc(S(=O)(=O)N(CC)CC)ccc2N2CCCC2)cc1	2.6µM*	-5%	u	-4%
Cc1cccc(N2CCN(C(=S)c3ccc([N+](=O)[O-])cc3)CC2)c1	i	5%	i	25%
COc1cc(/C=N/NC(=O)c2ccc(Cl)cc2)ccc1OCC(=O)N1CC(C)OC(C)C1 (configuration not stated)	i	-9%	i	11%
CCN1CCN(C(c2ccccc2Cl)c2sc3nc(-c4ccco4)nn3c2O)CC1 (configuration not stated)	i	x	i	x
COc1ccc(N2CCN(CCCNC(=O)c3nnc(Cc4ccccc4Cl)o3)CC2)cc1	i	x	i	x
Cc1cc(C)cc(NC(=O)Nc2c[nH]c(=O)[nH]c2=O)c1	i	x	i	x
CCOc1ccc(NC(=O)CCS(=O)(=O)c2ccc3nc(C)sc3c2)cc1	i	x	i	x
Cc1ccc2nc(-c3cc(NC(=O)COc4ccc(C)c(C)c4)ccc3Cl)oc2c1	i	x	i	x
Cc1ccc(NC(=O)N2N=C(c3ccc(F)cc3)CC2c2ccc(F)cc2)cc1 (configuration not stated)	23µM*	-22%	i	-6%
CCn1c(C)c(C)c2cc(C(=O)NCC(C)c3ccccc3)ccc21 (configuration not stated)	u	x	i	x
Cc1ccc2oc(-c3ccc(C)c(NC(=O)COc4ccccc4C)c3)nc2c1	i	x	i	x
Cn1cc(C(=O)N/N=C/c2ccc(Br)c([N+](=O)[O-])c2)c2ccccc21	i	-2%	16µM*	14%
COc1ccc(CCNC(=O)C2CCN(Cc3nc(-c4ccccc4C)oc3C)CC2)cc1OC	7.3µM*	u	u	u
COc1cccc(CSc2nc3ccccc3cc2C=O)c1	u	21µM*	u	18µM*
CC(C(=O)Nc1cccc([N+](=O)[O-])c1)N1CCN(C/C=C/c2ccccc2)CC1 (configuration not stated)	3.7µM*	-4%	i	1%
COc1ccccc1C(=O)Nc1ccc2ccccc2c1	i	-22%	i	-2%
CC(=O)C1CCC2C3CCC4CC(=O)CCC4(C)C3C(O)CC12C (configuration not stated)	u	-2%	i	-2%
COc1ccc(C)cc1NC(=O)CO/N=C(\N)CC(=O)Nc1ccccc1OC	i	3%	i	5%
CC(C)n1c(O)c(/C=C2\C=NN=C2c2ccccc2)sc1=S	u	21µM*	i	21µM*
Cc1ccc(C)c(N2CCN(C(=O)Cn3ncc4ccsc4c3=O)CC2)c1	4.1µM*	x	16µM*	x
CCOC(=O)Nc1ccc2c(c1)N(C(=O)CNC)c1ccccc1CC2	i	6%	i	7%
COc1ccccc1-c1c(C)nn2c(N3CCN(c4ccc(F)cc4)CC3)cc(C)nc12	i	x	i	x
CCc1ccccc1NC(=O)c1cc(S(=O)(=O)N(CC)c2ccccc2)ccc1F	i	x	i	x
